The values below come from PubChem BioAssay (NCI).

The panel holds about 79,000 compounds, 15% with a hit somewhere; the sample as a whole holds those more often. Unmarked numbers belong to inactive results. The source made the active and inactive calls. Cut-off read from the data, not from the text of the source: active = growth inhibition above about 70%; inactive = the rest.

The nature of assay [1]: NCI Yeast Anticancer Drug Screen. Data for the rad50 strain (AID 155).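 Note: 0% = growth of vehicle-only cultures of the same strain.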 Particulars: S. cerevisiae rad50 strain growth inhibition; at 50.0 µM; stronger effect = higher value. An outline of the steps: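 Inhibition values express reduced yeast growth in compound-treated cultures relative to vehicle-treated controls.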
Assay [2] is described as follows: NCI Yeast Anticancer Drug Screen. Data for the mec2-1 strain (AID 157). The conditions noted are these: S. cerevisiae mec2-1 strain, at 50.0 µM, stronger effect = higher value. An outline of the steps:
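Test agents were screened against the mec2-1 yeast strain, with defined DNA repair or cell cycle alteration. Growth was scored as inhibition against vehicle-only controls.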

Assay [3] in a line: NCI Yeast Anticancer Drug Screen. Data for the sgs1 mgt1 strain (AID 161).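 Note: 0% = growth of cultures given vehicle only.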 Particulars: S. cerevisiae sgs1 mgt1 strain, at 50.0 µM, stronger effect = higher value. The method, boiled down: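 Inhibition of yeast growth, normalised to vehicle-treated controls, is reported for a strain bearing genetic alterations in DNA damage repair.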
A short description of assay [4]: NCI Yeast Anticancer Drug Screen. Data for the cln2 rad14 strain (AID 165).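 Note: 0% = growth equal to vehicle treated cultures.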 Particulars: S. cerevisiae cln2 rad14 strain, at 50.0 µM, stronger effect = higher value. An outline of the steps: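 Growth of compound-exposed yeast (cln2 rad14 genotype) measured and expressed as inhibition relative to vehicle.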
Assay [5] is described as follows: NCI Yeast Anticancer Drug Screen. Data for the bub3 strain (AID 167). The conditions noted are these: S. cerevisiae bub3 mutant strain, at 50.0 µM, stronger effect = higher value. An outline of the steps:
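Steps: expose the mutant yeast strain to compound; grow alongside vehicle-treated cultures; measure growth; express inhibition against the vehicle cultures.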

Assay [6] can be described thus: NCI Yeast Anticancer Drug Screen. Data for the mlh1 rad18 strain (AID 175). Particulars: S. cerevisiae mlh1 rad18 strain growth inhibition; at 50.0 µM; stronger effect = higher value. The method, boiled down: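 In this whole-cell yeast screen, a strain with altered DNA damage repair is challenged with compound, and its growth is measured against matched vehicle-treated controls.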

Take `CN1C(c2ccccc2)=C(C#N)C(=O)CC(c2ccc(Cl)cc2)N1C` (stereo unspecified): the growth inhibition in assay [1] is -7.75%; in assay [2] it was 0.05%; in assay [3], -4.75%; in assay [4], -15.8%; in assay [5] it was -15.8%; in assay [6] it was 2.65%.
As to `COC(=O)C(C)OP(=O)(OC(C)C(=O)OC)OC(C)C(=O)OC` (stereo unspecified), the growth inhibition was 0.4% in assay [1]; -3.55% in assay [2]; -4.75% in assay [3]; -4.05% in assay [4]; 15.1% in assay [5]; 2.7% in assay [6].
Turning to `[O-]/[N+](=C\c1ccc(Cl)cc1)c1ccccc1`, the growth inhibition in assay [1] was -11.2%; in assay [2] it was -14.1%; in assay [3] it was -21.1%; in assay [4], -8.85%; in assay [5], -18.9%; in assay [6] it was -7%.
For `COc1c(C)c2c(c(Br)c1N)COCO2`, the growth inhibition in assay [1] was 3.75%; in assay [2], 16.9%; in assay [3], -10.7%; in assay [4], 8.95%; in assay [5] it was -7.05%; in assay [6], -21.6%.
As for `CCCCCCC(O)C/C=C\CCCCCCCC(=O)O` (stereo unspecified), the growth inhibition in assay [1] was -14%; in assay [2], -3.7%; in assay [3] it was -30.9%; in assay [4], 62.9%; in assay [5], -9.2%; in assay [6], -15.9%.
Consider `BrCCC1(CCBr)CCCCC1`, for which the growth inhibition is 54% in assay [1]; 39.4% in assay [2]; 44.6% in assay [3]; 24.9% in assay [4]; 48.6% in assay [5]; 57.8% in assay [6].
With `O=C(Cc1ccc2cc3c(cc2c1)OCO3)NCCc1ccc2c(c1)OCO2`, the growth inhibition is 30.4% in assay [1]; -8.4% in assay [2]; 25.8% in assay [3]; -11.2% in assay [4]; -1.25% in assay [5]; 8.8% in assay [6].
Take `BrC1CCC(Br)C(Br)CCC1Br` (stereo unspecified): the growth inhibition in assay [1] is 46.5%; in assay [2], 54.9%; in assay [3] it was 55.1%; in assay [4], 31.8%; in assay [5], 60%; in assay [6] it was 70.4% (active).
For the compound `COc1ccc2c(c1)[n+](=O)c(C(=O)C/C(=N/OCCCc1ccccc1)C(=O)NC13CC4CC(CC(C4)C1)C3)c(C)n2[O-]`, the growth inhibition is -1.3% in assay [1]; -3.2% in assay [2]; -19.4% in assay [3]; 17.1% in assay [4]; 3.85% in assay [5]; -4.6% in assay [6].
Take `CCC(C)C(NS(=O)(=O)Cc1ccccc1)C(=O)O` (stereo unspecified): the growth inhibition was -3.85% in assay [1]; 16.4% in assay [2]; 3.05% in assay [3]; 10.9% in assay [4]; -10.3% in assay [5]; 6.8% in assay [6].
Consider `COc1ccccc1OC(C)=O`, for which the growth inhibition in assay [1] was -5.2%; in assay [2], -14.4%; in assay [3] it was -2.3%; in assay [4] it was -8.2%; in assay [5], -1.35%; in assay [6] it was 17.9%.
Take `CN(C)c1ccc(/C=N/NC=O)c(Cl)c1`: the growth inhibition in assay [1] was 0.15%; in assay [2], 8.25%; in assay [3], -0.6%; in assay [4], 11.3%; in assay [5], -0.65%; in assay [6], -15.3%.
Consider `CCCCC(O)(CCC)CCCC`, for which the growth inhibition is -8.75% in assay [1]; -6.95% in assay [2]; 3.75% in assay [3]; -36.9% in assay [4]; -1.25% in assay [5]; 2.55% in assay [6].
On to `C=CCC12CC(C)OC1=Nc1ccccc1NC2=O` (stereo unspecified), for which the growth inhibition in assay [1] is -0.95%; in assay [2] it was -1.85%; in assay [3], -18.2%; in assay [4], 21.1%; in assay [5] it was 7.2%; in assay [6] it was -9.8%.
`COC(=O)c1ccccc1N=CCC(C)CCCC(C)(C)O` (stereo unspecified): the growth inhibition in assay [1] was -10.4%; in assay [2] it was 4.4%; in assay [3], 26.4%; in assay [4] it was -8.4%; in assay [5] it was 0.1%; in assay [6] it was -5.05%.
For the compound `COc1ccc(CC(=O)NCCc2ccc(OC)c(OC)c2)cc1Br`, the growth inhibition in assay [1] is 12.2%; in assay [2], -4.85%; in assay [3], -3.8%; in assay [4], 8.35%; in assay [5], 8.8%; in assay [6] it was 2.6%.
For `Cc1ccc(NC(=O)C(=O)CC(=O)c2c(C)n([O-])c3ccccc3[n+]2=O)cc1`, the growth inhibition was 5.65% in assay [1]; 6.95% in assay [2]; -6.5% in assay [3]; 16.4% in assay [4]; -1.55% in assay [5]; 17.4% in assay [6].
Take `O=[N+]([O-])c1cc(O)ccc1O`: the growth inhibition was 5.4% in assay [1]; 5.45% in assay [2]; 0% in assay [3]; -10.7% in assay [4]; -1% in assay [5]; 12% in assay [6].
Consider `CCOC(=O)C(C)(C)c1ccc(OC)cc1`, for which the growth inhibition in assay [1] was -14.2%; in assay [2], -3.6%; in assay [3] it was -8.6%; in assay [4], -18.9%; in assay [5], 2.6%; in assay [6] it was -16.2%.
For `Cc1ccccc1NC(=O)CC#N`, the growth inhibition in assay [1] is 8.15%; in assay [2] it was -12.3%; in assay [3], 1.5%; in assay [4], 3.85%; in assay [5], -0.7%; in assay [6], 2.2%.
With `CC[N+](C)(CC)CCN1C(=O)CC[C@@]2(C)C1=CC[C@@H]1[C@@H]2CC[C@@]2(C)[C@H]1CC[C@]2(C)O`, the growth inhibition was 6.65% in assay [1]; 8.8% in assay [2]; 6.45% in assay [3]; 29.5% in assay [4]; 9.7% in assay [5]; 12.1% in assay [6].
